Bioassay records from PubChem BioAssay.
Hits are enriched below; roughly 19% of the tested compounds scored in any of these assays.
DT40 TDP1 no CPT = qHTS for Inhibitors of human tyrosyl-DNA phosphodiesterase 1 (TDP1): qHTS in cells in absence of CPT. DT40 Tdp1-/- hTDP1 cells, no CPT, ATP luminescence, 48 h. Potency, µM (titrated, usually from 46.2 µM), without a hit: top-dose activity change, negative = growth inhibition, actives largely listed as inhibitors. actives 15% (n = 420,000). AID 686978, 2013; note: nearly all actives have a fitted effect of over 55% in size
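Luminescent ATP content (CellTiter-Glo) served as the growth readout. Knockout chicken DT40 cells expressing human TDP1 were exposed to compounds without camptothecin for a minimum 48 hr at 37 °C.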
TDP1 cell CPT = DT40-hTDP1 cell growth loss with CPT. chicken DT40 Tdp1-/-;hTDP1 cells + 20 nM CPT, ATP luminescence, 48 h. Potency, µM (series often up to 46.2 µM), inactives show top-dose activity change, negative = growth inhibition, most hits filed as inhibitors. actives 12% (n = 420,000). AID 686979; note: nearly all actives have a fitted effect of over 55% in size
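Chicken DT40 Tdp1-/- cells stably complemented with human TDP1 were seeded at 400 cells/well in medium containing 20 nM camptothecin, exposed to pin-transferred compounds, and grown at 37 °C for at least 48 hr. Viability was read as ATP luminescence.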
KB-V1 MDR tox = KB-V1 MDR subline cytotoxicity | KB-V1 MDR cells viability, CellTiter-Glo, 72 h | Potency, µM (highest dose often 46.1 µM), hits mostly cytotoxic | actives 3.4% (n = 400,000) | AID 1347076; note: nearly all actives have a fitted effect of over 60% in size
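Following 72 h at 37 degrees C with compound, KB-V1 cell viability was read by CellTiter-Glo luminescence, medium being phenol-red-free DMEM plus 10% FBS; concentration-response parameters came from normalized, curve-fitted qHTS data.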
HT1080 IDH1KD tx = HT-1080 IDH1 knockdown cell toxicity (counter line); HT-1080 IDH1 knockdown viability, ATP luminescence, 48 h; Potency, µM (doses to about 46.1 µM), for the others: at the highest dose activity, negative = toxicity, actives largely listed as cytotoxic; actives 2% (n = 360,000); AID 686971;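 note: 0% = DMSO wells and -100% = cell-free medium wells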
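After a 2 h attachment period, IDH1KD HT-1080 cells took pin-transferred compound for 48 h at 37 °C; ATP-based luminescence after 10 min room-temperature reagent incubation reported viability.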
KB-3-1 cytotox = KB-3-1 parental cell cytotoxicity | KB-3-1 viability, CellTiter-Glo ATP luminescence, 72 h | Potency, µM (highest dose often 46.1 µM), actives largely listed as cytotoxic | actives 1.4% (n = 400,000) | AID 1347075; note: nearly all actives have a fitted effect of over 60% in size
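Multi-concentration cytotoxicity screen in KB-3-1 cells grown in DMEM lacking phenol red with 10% FBS. After 72 h at 37 °C with compound, ATP-dependent luminescence was recorded.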
HT1080NT lethal = kills 2HG-producing HT-1080-NT fibrosarcoma cells; HT-1080-NT fibrosarcoma viability, CellTiter-Glo ATP luminescence, 48 h; Potency, µM (titrated, usually from 46.1 µM), for the others: top-dose activity, negative = less viability, usual class: cytotoxic; actives 1.6% (n = 360,000); AID 686970;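 note: NT is the 2HG producing partner of a matched IDH1 knockdown line; 0% = DMSO-treated cells and -100% = media-only wells without cells; nearly all actives have a fitted effect of over 55% in size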
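Toxicity toward the 2HG-producing NT line was scored as %Activity, normalised to DMSO and no-cell wells, from CellTiter-Glo luminescence after 48 hours' treatment.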
Active calls of the source: *; i = inactive; ? = inconclusive; . = not tested or not shown. Calls come from the whole dose curve; as a rule, active = well fitted curve in the direction sought with a large enough effect; inconclusive = small, poorly fitted or top-dose-only effect, or another doubt; inactive = no such curve, though single readings can be large; an effect the other way counts as inactive or inconclusive. Unless noted, % is set by controls: 0 for no effect and ±100 for the full control effect; potency is the fitted concentration of half-maximal effect.

SMILES	DT40 TDP1 no CPT	TDP1 cell CPT	KB-V1 MDR tox	HT1080 IDH1KD tx	KB-3-1 cytotox	HT1080NT lethal
Nc1ccc(Cc2ccc(C=O)cc2)cc1	12%	-6%	i	.	i	.
Cc1nc2c3c(sc2c(=O)[nH]1)NC(=O)CC3c1ccccc1Cl (centres undefined)	?	-7%	i	1%	i	2%
C[C@@H]1CN([C@H](C)CO)C(=O)CCCn2nncc2CO[C@H]1CN(C)Cc1ccc(Oc2ccccc2)cc1	?	?	i	-1%	i	1%
Cc1cc(=O)[nH]c2nnc(SCCC(C)C)n12	-10%	8%	.	.	.	.
COc1ccc(C)c2sc(N(CCN(C)C)C(=O)c3cccc(N4C(=O)CCC4=O)c3)nc12	-20%	1%	i	3%	i	0%
COc1ccc(C(=O)NCCNC(=O)c2cc(OCC(F)(F)F)ccc2OCC(F)(F)F)cc1	-4%	?	i	?	i	-9%
Cc1ccc2oc(=O)c3cc(C(=O)N4CCN(C)CC4)sc3c2c1	4%	-4%	i	4%	i	0%
COc1ccc(Cl)cc1CC=NNC(=O)c1ccncc1	12µM*	9.2µM*	i	19%	i	4%
Cc1cccc(CNC(=O)c2cnc3sc(N4CCCCCC4)nn3c2=O)c1	-9%	-16%	.	.	.	.
CCCCCn1c2c(c(=N)c3ccccc31)CCC2	1.5µM*	1.8µM*	?	2.9µM*	3.7µM*	?
CCC(C)(C)C1CCC2(CC1)NC(=O)N(CC(=O)N(C)Cc1ccc(OC(F)F)cc1)C2=O (centres undefined)	7.3µM*	-97%	?	-20%	i	-13%
COc1cccc(/C=N/NC(=O)CCCC(=O)Nc2ccc(Br)cc2)c1	21µM*	21µM*	15µM*	-13%	i	-9%
Cc1ccc(NC(=O)Nc2cn(CC(C)C)c(=O)c3ccccc23)cc1N(C)C	23µM*	21µM*	i	.	i	.
Cc1c(CCC(=O)NCCCCCC(=O)O)c(=O)oc2c(C)c3oc4c(c3cc12)CCCC4	-29%	-14%	i	0%	i	0%
O=C(OCC(=O)N1CCc2ccccc2C1)c1cccnc1Cl	3%	0%	i	13%	i	20%
Cc1ccc(CNC(=O)c2ccc(N3CCC4(CC3)CC(c3ccccc3)=NO4)c(NC(=O)c3ccccc3)c2)cc1	-21%	-36%	i	-1%	i	-1%
Cc1nc(-c2ccc(F)cc2)sc1CCNC(=O)c1ccccc1C(F)(F)F	?	?	i	.	i	.
Cc1ccccc1-c1ccc(CN2C(C(C)C)C(=O)N(Cc3cn(CCC4OCCO4)nn3)CCS2(=O)=O)cc1 (centres undefined)	18µM*	?	?	?	i	?
Cc1ccc(-c2ccc(/C=N/NC(N)=S)o2)cc1	4.1µM*	2.9µM*	?	-22%	i	-16%
CCc1cccc(NC(=S)N2CCC(c3ccccc3)C2)c1 (centres undefined)	?	?	i	0%	i	-4%
Clc1ccc(-c2nnc(-c3ccccc3)c(N3CCSCC3)n2)cc1	?	21µM*	i	0%	i	-1%
O=C(NCC(=O)N1CCC(Cc2ccccc2)CC1)c1ccccc1F	21µM*	?	?	-17%	i	-3%
